# An excerpt weighted towards active compounds, which were near 3.5% of everything screened.
# TEAD-YAP inh: TEAD-YAP interaction inhibition, primary screen, TEAD-YAP interaction inhibitor project, luminescence, HEK-TIYL cells. TEAD-Gal4/YAP UAS-luciferase luminescence. inhibition, % at 9.12 µM. 1.4% of 640,000 active; in the data active = inhibition above about 32%;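 note: 0% = median of test compound wells and 100% = reference inhibitor wells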
# GPR151 ag: activators of human GPR151, primary screen, cell-based, PathHunter beta-arrestin, luminescence | PathHunter beta-arrestin GPR151 cells | activation, % at 11.2 µM | 1% of 650,000 active | AID 1508602, 2020; in the data active = activation above about 4.9%;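 note: 0% = median of compound wells and 100% = cells with positive control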
# Target sequence (Q8TDV0 whole entry, looked up): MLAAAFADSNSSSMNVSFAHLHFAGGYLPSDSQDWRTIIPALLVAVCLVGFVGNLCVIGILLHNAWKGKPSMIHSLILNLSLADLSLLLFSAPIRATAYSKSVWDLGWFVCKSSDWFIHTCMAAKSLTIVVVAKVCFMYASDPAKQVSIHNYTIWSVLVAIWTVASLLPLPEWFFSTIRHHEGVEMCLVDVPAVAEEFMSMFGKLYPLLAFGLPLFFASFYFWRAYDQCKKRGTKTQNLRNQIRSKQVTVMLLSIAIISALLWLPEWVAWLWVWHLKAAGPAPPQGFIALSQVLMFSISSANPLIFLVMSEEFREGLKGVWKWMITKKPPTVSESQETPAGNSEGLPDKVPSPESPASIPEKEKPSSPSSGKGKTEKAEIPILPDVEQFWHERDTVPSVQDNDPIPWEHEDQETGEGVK
# MITF inh: MITF inhibitors, primary screen, biochemical, AlphaScreen, human. Microphthalmia-associated transcription factor (Homo sapiens), O75030. AlphaScreen MITF homodimerization, bead proximity signal. inhibition, % at 2.6 µM. 0.91% of 650,000 active. AID 1259374, 2018; in the data active = inhibition above about 50%;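 note: 0% = vehicle wells with protein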
# FBW7 activator: FBW7 E3 ligase activators, primary screen, biochemical, AlphaScreen, human; F-box/WD repeat-containing protein 7 (Homo sapiens), Q969H0; AlphaScreen FBW7–phospho-cyclin E peptide binding, activator screen; normalized activity (activation), % at 26.1 µM; 0.13% of 650,000 active; AID 1259310, 2017; in the data active = normalized activity above about 1.9%;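 note: purified mutant Fbw7 with reduced substrate affinity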
# Starred values were filed as active, the others as inactive; ! = repeats disagree.
SMILES,TEAD-YAP inh,GPR151 ag,MITF inh,FBW7 activator
Cc1cc(NCc2nc3ccccc3[nH]2)nc(-c2ccccc2)n1,1,0,-6,0
CCC(Oc1ccccc1)C(=O)SC1CCC2(C)C(=CCC3C2CCC2(C)C(C(C)CCCC(C)C)CCC32)C1 (stereo not drawn),3,-2,11,0
CC1CCN(C(=O)c2ccc3nc(N4C(=O)CCC4=O)sc3c2)CC1,-10,0,17,1.9*
Cc1cc(C)nc(N2CCC(N(Cc3cccnc3)C(=O)NC(C)C)CC2)n1,-7,-1,5,1
COc1ccccc1NC(=O)Cn1c(C)cc(=O)c2cccc(C)c21,3,1,-1,0
COc1cccc(C(=O)Nc2ccc3nc(N4CCN(c5ncccn5)CC4)cc(C)c3c2)c1OC,43*,2,12,0
COc1ccc(OC)c(NC(=O)/C=C/c2cccc3ccccc23)c1,8,0,2,0
COc1cccc(-n2cc(C(=O)N3C(C)CCCC3C)c3ccccc3c2=O)c1 (stereo not drawn),3,0,7,0
CCNC(=O)CSc1nnc(CSc2nc3ccccc3s2)n1CC,-7,-1,-2,0
Cc1ccc(C2C3=C(CC(c4ccccc4)CC3=O)Nc3ccccc3N2C(=O)CCC(=O)O)cc1 (stereo not drawn),-5,0,8,0
O=C(NC(=S)Nc1ccc2oc(-c3cccnc3)nc2c1)c1ccco1,3,0,8,0
Cc1cccc2cc(C#N)c(SCC(=O)N3CC(=O)Nc4ccccc43)nc12,53*,5,5,0
COc1cc([N+](=O)[O-])ccc1N/C=C/C(=O)c1ccco1,71*,0,15,0
c1ccc(Oc2nc(NCCN3CCOCC3)c3ncn(-c4ccccc4)c3n2)cc1,34*,1,20,0
c1ccc(CNc2nc(Nc3cnccn3)nc3nc[nH]c23)cc1,17,3,5,11*
O=C(COc1ccccc1)Nc1cc([N+](=O)[O-])ccc1O,56*,-8,3,0
COc1cccc(CN(C)CCc2ccccn2)c1OC,-2,-1,41,0
N#C/C(=C\Nc1ccc(F)c([N+](=O)[O-])c1)c1nc(-c2cc3ccccc3oc2=O)cs1,-1,0,-11,0
O=C(N/N=C\c1ccc(O)cc1O)c1ccc(=O)[nH]n1,3,1,60*,-3
CCOC(=O)c1c(C)[nH]c(C(=O)CSc2nnc(NCc3ccccc3)s2)c1C,4,2,11,0
N/C(=N\N=C/c1ccc([N+](=O)[O-])cc1)N/N=C\c1ccc([N+](=O)[O-])cc1,0,0,-16,4.3*
COc1cccc(C(=O)/C=C\Nc2ccc3c(c2)OCO3)c1,85*,-1,1,0
COCCNc1ccc2ncc(-c3cccc(NS(C)(=O)=O)c3)n2n1,42*,1,-18,0
Fc1cncc(-c2ccnc(Nc3ccc(-c4cnn(CCN5CCOCC5)c4)cc3)n2)c1,-4,2,10,0
O=C(Nc1sc2c(c1C(=O)O)CCCCC2)c1ccccc1F,56*,-8,11,0
SMILES,TEAD-YAP inh,GPR151 ag,MITF inh,FBW7 activator
CCOCCCNC(=O)c1ccc2c(c1)N=C(C)c1cc(C)ccc1S2,68*,0,3,0
O=c1cc2oc3cc(O)c(O)cc3c(-c3ccccn3)c-2cc1O,5,-1,86*,-2
O=Cc1ccccc1-c1ccc(N2CCN(c3ccc(C(F)(F)F)cn3)CC2)nc1,9,1,4,0
Cc1cc(NCCc2ccc(O)cc2)nc(-c2ccc(N3CCN(C)CC3)cc2)n1,53*,2,13,0
COc1cccc(/C=C2/NC(=S)NC2=O)c1O,41*,0,-2,0
CC(Nc1ncnc2ccc(Br)cc12)c1ccccc1 (stereo not drawn),34*,-1,19,0
COc1cccc(/C=N\NC(=O)Cn2c(-c3nonc3N)nc3ccccc32)c1O,29,-1,12,0
CN1CCN(Cc2c(O)ccc3c4c(c(=O)oc23)CCC4)CC1,10,1,-3,0
CN(C1=C(Cl)C(=O)N(c2cccc(Cl)c2)C1=O)c1ccccc1,33*,1,19,0
COc1ccc(C)cc1-n1nnnc1SCC(=O)c1[nH]c(C)c(C(C)=O)c1C,33*,0,12,0
CC(C)c1ccccc1NC(=S)NCC1CCCO1 (stereo not drawn),5,0,-4,0
O=C1CCCN1CCCNc1nc(Nc2ncccn2)nc2c1ncn2-c1ccsc1,0,1,-5,0
Cc1ccc(/C=C2\SC(N3CCOCC3)=NC2=O)cc1,-18,-1,15,0
COc1ccc(-c2nc3c(=O)n(C)c(=O)nc-3n(C)n2)cc1,98*,-9,5,0
CCOc1ccc(NC(=O)C(=O)NCCCO)cc1,-11,0,19,1
COc1cccc(NC(=S)N(CCCN2CCCC2)Cc2cccs2)c1,3,1,-10,0
CC(C)(CO)NC(=O)c1cnc2scc(-c3ccccc3Cl)n2c1=O,9,-2,-14,0
COc1ccccc1CNC(=O)CN1CCC(c2ccc(OC)c(OC)c2)CC1,1,0,10,0
O=C(NCCn1cc(SCC(=O)N2CCN(c3ccccc3)CC2)c2ccccc21)c1ccc(F)cc1,1,0,7,0
c1ccc2c(c1)CCN(c1nc3cc4c(cc3s1)OCCO4)C2,89*,-5,4,0
CN1CCN(C(c2cccs2)c2ccc3cccnc3c2O)CC1 (stereo not drawn),88*,-1,9,0
N/C(=N\O)c1ccc(Oc2ccc(Oc3ccc(/C(N)=N/O)cc3)cc2)cc1,84*,0,3,2
Cc1cc(Nc2ccccc2)nc(N2CCN(C(=O)C(C)(C)C)CC2)n1,32*,1,-5,0
Cc1ccc2oc(-c3ccc(Cl)c(N)c3)nc2c1,68*,-10,7,0
O=C(Nc1ccc(F)cc1)N1CCN(c2nc3ccccc3[nH]2)CC1,11,-2,13,1
SMILES,TEAD-YAP inh,GPR151 ag,MITF inh,FBW7 activator
COC(=O)c1cccc(NC(=O)COc2ccc(C)cc2Br)c1,91*,1,-3,0
CCOCCCNC(=O)c1ccc2c(c1)N=C(CC)c1ccccc1S2,58*,0,8,0
O=C(Cn1ncc2ccccc21)Nc1ccccc1Br,-4,-2,16,1
Cc1cc(=O)[nH]c(N/N=C/c2cc(Br)ccc2O)n1,7,-2,65*,0
COc1cc(OC)cc(-n2nc(C(=O)N3CCOCC3)c3ccccc3c2=O)c1,2,0,21,0
CCSc1sc(CC)cc1C1C(C(=O)Nc2ccc(Br)cn2)=C(C)NC2=C1C(=O)CCC2 (stereo not drawn),-10,-1,-9,0
